From PubChem BioAssay AID488862 (Broad Institute, 2010)
About 1,200 (0.35%) of roughly 340,000 compounds were called active. For the sample, actives were picked, then their nearest neighbours and some compounds at random. Values without a mark were called inactive. Cut-off read from the data, not from the text of the source: active = inhibition above about 52%; inactive = the rest.

test: suppresses PrP 5' UTR mRNA reporter expression (AID 488862); details: cell-based PrP 5' UTR mRNA reporter, plate reader; stronger effect = higher value; concentration not given here; note: 0 = median of the neutral control wells

First: CCOC(=O)c1c(/N=C/c2cc(C)ccc2O)sc2c1CCC2
Second: CCOC(=O)N1CCC(N2Cc3cccc(C(=O)Nc4c(C)cccc4CC)c3C2=O)CC1
The inhibition of the first is lower: -12.5% for the first, -4.9% for the second.

Compared with `O=C(CSc1cccc[n+]1[O-])NCCCc1ccccc1`, `COc1cc(SC)ccc1C(=O)N(Cc1ccccc1)c1ccccc1` is higher in inhibition: -19.4% for the first, -4.63% for the second.

Compared with `CN(C)c1ccc(CNC(=O)CN2C(=O)COc3ccc(S(=O)(=O)N4CCCC4)cc32)cc1`, `O=C(c1ccc(Cl)nc1)N1CCN(S(=O)(=O)c2ccc3c(c2)OCCO3)CC1` is lower in inhibition: -1.62% for the first, -18.9% for the second.

Compared with `CCCC(=O)n1nc(NCc2ccc(OC)cc2)nc1NCc1ccc(OC)cc1`, `O=C(c1cccs1)n1nc(NCc2ccccc2)nc1NCc1ccccc1` is higher in inhibition: -14.7% for the first, -11.8% for the second.

Compared with `Clc1ccc2nc3c(c(-c4ccccc4)c2c1)CNCC3`, `NC(N)=Nc1nc(-c2ccccc2)c2cc(Cl)ccc2n1` is lower in inhibition: -16% for the first, -17.4% for the second.

Going from `O=C(COC(=O)c1ccccc1C(=O)N1CCN(c2ccccc2)CC1)NCc1ccccc1` to `Oc1ccccc1N1CCN(C(=S)NCc2ccccc2)CC1`, the inhibition falls from -7.33% to -14.6%.

First: O=C(NCc1ccco1)c1ccc([N+](=O)[O-])cc1Cl
Second: O=C(OCC(=O)N1CCN(C(=O)c2ccco2)CC1)c1c(Cl)cccc1Cl
The inhibition of the first is higher: -16.6% for the first, -17% for the second.

First: CCC(=O)c1cn(CCOc2ccccc2OC)c2ccccc12
Second: COc1ccc(CCNC(=O)C2CCCN2C(=O)Nc2ccccc2)cc1OC (centres undefined)
The inhibition of the first is higher: -20.1% for the first, -48% for the second.

First: Cc1nn2cc(-c3ccc(Cl)cc3)cnc2c1Br
Second: Cc1ccc(-n2c(-c3ccc(Cl)cc3)n[nH]c2=S)cc1
The inhibition of the first is lower: -42% for the first, -0.525% for the second.

Going from `Cc1ccc(S(=O)(=O)NCCSc2ccccc2)cc1[N+](=O)[O-]` to `CCOc1ccc2sc(NS(=O)(=O)c3ccc(N)cc3)nc2c1`, the inhibition rises from -22.1% to -14.4%.

Compared with `O=C(Nc1ccc2c(c1)OCCO2)c1ccoc1`, `O=C(Nc1ccc2c(c1)OCO2)C1CC1(Cl)Cl` (centres undefined) is higher in inhibition: -45.1% for the first, -8.25% for the second.

Compared with `O=S(=O)(c1ccc(Br)cc1)c1nc(-c2ccccc2)oc1N1CCOCC1`, `O=C(NCc1ccccc1CN1CCCC1)c1cccc(S(=O)(=O)Nc2ccc(F)cc2)c1` is lower in inhibition: -6.56% for the first, -16.1% for the second.

First: COc1ccc(C(=O)Nc2cccc(NC(=O)c3ccc(OC)cc3OC)n2)c(OC)c1
Second: Cc1ccc(-c2cc(C(=O)NCc3cn(C)nc3C)c3cc(Br)ccc3n2)cc1
The inhibition of the first is higher: -7.03% for the first, -28.8% for the second.

Going from `Cc1noc(C)c1COC(=O)Cn1c(C)nc2ccccc21` to `Cc1nc2c(-c3ccc(F)cc3)c(C)nn2c(C)c1CCC(=O)N1CCN(c2ccccn2)CC1`, the inhibition rises from -15.5% to 4.39%.

Going from `CC(=O)c1sc(NC(=O)CCN2C(=O)C3CC=CCC3C2=O)nc1-c1ccccc1` (centres undefined) to `CCOc1ccc(NC(=O)CCCCCN2C(=O)[C@@H]3Cc4ccccc4CN3C2=O)cc1`, the inhibition rises from -19.1% to -14.6%.

Going from `CC(=NCc1ccc2c(c1)OCO2)C1=C(O)c2ccccc2C1=O` to `COc1ccccc1CNC(=O)CSc1nc(=O)n(Cc2ccncc2)c2c1CCC2`, the inhibition rises from 1.49% to 10.7%.

Compared with `Cc1cc(O)c(C(=O)/C=C/c2c(F)c(F)c(F)c(F)c2F)c(=O)o1`, `COc1ccc(C(=O)C2CCCN(C(=O)c3cnsn3)C2)c(C)c1` (centres undefined) is lower in inhibition: 8.81% for the first, -10.1% for the second.

First: CC1(C)C[C@H]2C3=CCC4[C@@]5(C)CC[C@H](O)[C@](C)(CO)C5CC[C@@]4(C)[C@]3(C)C[C@@H](O)[C@@]2(CO)[C@@H](O)[C@@H]1O (some centres undefined)
Second: CCCCN(C(=O)CCNC(=O)NC12CC3CC(CC(C3)C1)C2)c1c(N)n(CCCC)c(=O)[nH]c1=O
The inhibition of the first is lower: -7.8% for the first, 9.19% for the second.

Compared with `CS(=O)(=O)N(CC(=O)N1CCOCC1)c1ccc2c3c(cccc13)CC2`, `CCOc1ccc(NC(=O)CCS(=O)(=O)c2cccc3nsnc23)cc1` is higher in inhibition: -19.4% for the first, -15.9% for the second.

First: CC(=O)Nc1ccc(NC(=O)CSc2nnc(COc3ccccc3C)n2CC2CCCO2)cc1 (centres undefined)
Second: Cc1cc(NC(=O)Nc2ccc(Cl)cc2)n(-c2ccccc2)n1
The inhibition of the first is higher: -3.51% for the first, -39.6% for the second.

Going from `COc1ccc(CCNS(=O)(=O)c2ccc(Cl)s2)cc1OC` to `O=C(COC(=O)c1ncc(Cl)c(Cl)c1Cl)NCc1cccs1`, the inhibition falls from 6.31% to -15.5%.

First: Cn1c(Nc2ccccc2)cc(=O)n(C)c1=O
Second: Cc1ccc(-c2cc(N)on2)cc1
The inhibition of the first is lower: -38.1% for the first, -33% for the second.

Compared with `CCOc1ccc(CN(Cc2ccco2)C(c2cccs2)c2nnnn2C(C)(C)C)cc1` (centres undefined), `Cc1ccc(OCCOCCOc2ccc(Br)cc2/C=N\NC(=O)c2ccncc2)cc1` is lower in inhibition: -13.3% for the first, -18.1% for the second.

Going from `CSc1nnc2ccc(-c3ccc(C)cc3)nn12` to `O=C(NC(=S)Nc1ccc(Cl)cc1Cl)C1CC1`, the inhibition falls from 0.671% to -42.6%.

With `C=CCn1c(C)cc(C2=NNC(=NCC)SC2)c1C` the inhibition was 93.9% (active).
For `Clc1ccc2nc(-c3ccccc3)nc(C(Cl)Cl)c2c1`, the inhibition was 92.7% (active).
With `Oc1ccc(N2CCN(C(=S)NCc3ccccc3)CC2)cc1` the inhibition was 87.9% (active).
In the case of `Cc1ccc(S(=O)(=O)Nc2nc3ccccc3s2)cc1[N+](=O)[O-]`, the inhibition is reported as 57.4% (active).
For `O=C(Nc1ccc2c(c1)OCCO2)C1CCCC1`, the inhibition was 56.5% (active).
For `COc1cc(SC)ccc1C(=O)Nc1nc(C)cs1`, the inhibition was 87% (active).
With `CCC(C)(O)C(=O)OC1C(=O)OC2CC3C(C)=CC(=O)C(O)C3(C)C3C4(O)OCC23C1C(C)C4O` (centres undefined) the inhibition was 78.9% (active).
With `COC1C(O)C(C)OC(OC2CCC3(C=O)C(CCC4C3CCC3(C)C(C5=CC(=O)OC5)CCC43O)C2)C1O` (centres undefined) the inhibition was 89.8% (active).
For `Cc1cc(Nc2ccccc2)n(C(=O)c2ccc(N)cc2)n1`, the inhibition was 67.9% (active).
With `Cc1ccc(-c2cn3cc(C)ccc3n2)cc1` the inhibition was 85.2% (active).
In the case of `Cc1ccc2nc(-c3ccc(Br)cc3)cn2c1`, the inhibition is reported as 71% (active).
